Rows were chosen to be rich in hits. Some 3.1% of all compounds tested hit in one or more screens of this group.
Mtb BioA inh – blocks M. tuberculosis BioA enzyme activity. purified M. tuberculosis BioA enzyme, plate reader. inhibition, % at 9.99 µM. 360,000 compounds, 0.096% hits; in the data active means inhibition above about 40%
SARS 3CLpro inh – SARS-CoV 3CLpro protease inhibition | P0C6X7 | recombinant SARS-CoV 3CLpro, quenched FRET peptide cleavage | inhibition, % at 6 µM | 290,000 compounds, 0.14% hits | AID 1706; in the data active means inhibition above about 12%
Mtb FBA inh – Mtb fructose-bisphosphate aldolase inhibition; P9WQA3; purified M. tuberculosis FBA, fluorescence read-out; inhibition, % at 1 µM; 360,000 compounds, 2.3% hits; in the data active means inhibition above about 27%;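 further: 0% = vehicle and 100% = reference inhibitor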
Target sequence (P9WQA3 whole entry, looked up): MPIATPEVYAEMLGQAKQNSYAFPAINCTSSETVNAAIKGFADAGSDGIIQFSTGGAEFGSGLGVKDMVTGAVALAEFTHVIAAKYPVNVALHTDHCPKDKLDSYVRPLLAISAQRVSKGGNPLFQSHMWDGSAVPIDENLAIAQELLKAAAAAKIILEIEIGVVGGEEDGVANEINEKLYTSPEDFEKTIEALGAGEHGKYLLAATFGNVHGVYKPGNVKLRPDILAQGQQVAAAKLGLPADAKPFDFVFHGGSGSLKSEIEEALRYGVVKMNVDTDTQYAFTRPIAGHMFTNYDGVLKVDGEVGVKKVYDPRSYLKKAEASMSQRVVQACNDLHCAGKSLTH
GDH-TPI inh – GDH-TPI coupled enzyme inhibition counter-screen. GDH-TPI coupled enzyme counterscreen, NADH absorbance. inhibition, % at 4.8 µM. 360,000 compounds, 1.2% hits; in the data active means inhibition above about 30%;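 further: 0% = DMSO wells and 100% = wells lacking the enzyme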
FadD28 binding – inhibitors of Mycobacterium tuberculosis FadD28 bisubstrate binding. FadD28 bisubstrate probe binding, fluorescence polarization. inhibition, % at 12.5 µM. 360,000 compounds, 0.22% hits; in the data active means inhibition above about 8.5%, passing the limit was not always enough
Active calls of the source: *; ? = inconclusive; . = no result shown; + = active, no number.

SMILES	Mtb BioA inh	SARS 3CLpro inh	Mtb FBA inh	GDH-TPI inh	FadD28 binding
Cc1noc(/C=C/N(C)C)c1S(=O)(=O)N1CCCC(C(=O)NC(C)c2ccccc2)C1 (stereo not given)	-1.1	4.2	0.4	37.2*	-2.3
CC(C)=CCn1c2ccc(NC(=O)Nc3cccnc3)cc2c(=O)n1C	22.0	.	141.4*	0.9	5.6
Cc1cc2oc(=O)c3c(c2cc1OCc1nn[nH]n1)CCCC3	-0.2	-1.4	14.8	14.1	-5.1
CCc1sc(/C=C(/C#N)C(N)=S)cc1[N+](=O)[O-]	.	0.6	0.0	-1.2	17.5*
COc1ccccc1/C=C/C=N/NC(=O)Cc1cccs1	1.2	2.6	-2.3	32.2*	-0.3
N#Cc1nc(-c2ccco2)oc1N1CCN(Cc2ccccc2)CC1	1.6	0.3	5.8	12.8	-1.8
O=c1/c(=C/c2ccccn2)sc2nc3ccccc3n12	.	4.1	2.6	2.7	0.2
C[C@@H]1CN([C@@H](C)CO)C(=O)c2cccc(NS(=O)(=O)c3cn(C)cn3)c2O[C@H]1CN(C)Cc1ccc(-c2ccccc2)cc1	4.1	.	.	.	.
Cc1ccc(-c2cc(C(=O)O)c3sc(N4CCCCC4)nc3n2)cc1	.	2.9	163.2*	14.0	-4.5
COc1ccc(C2c3c(-c4ccccc4)n[nH]c3C(=O)N2c2ccc(C(=O)O)cc2)cc1 (stereo not given)	.	-3.8	10.9	17.7	-18.2
COc1ccc(CCNC(=O)c2cc3c(=O)n4cccc(C)c4nc3n(CC3CCCO3)c2=N)cc1 (stereo not given)	0.8	-5.9	20.1	5.0	-6.4
CN(C)CC(=O)N[C@@H]1C=C[C@H](CC(=O)NCCN2CCCCC2)O[C@H]1CO	-3.6	.	.	.	.
Cc1ccc(S(=O)(=O)N(C)C[C@H]2Oc3ccc(NC(=O)CCC(F)(F)F)cc3CC(=O)N([C@@H](C)CO)C[C@@H]2C)cc1	0.1	.	.	.	.
COc1ccc(/C=N/N2C(=N)SCC2=O)cc1	-1.6	2.2	-0.1	48.8*	-3.7
CCCCCn1c(CN2CCN(c3cccc(Cl)c3)CC2)nc2c1c(=O)[nH]c(=O)n2C	.	3.4	-2.2	2.1	-1.7
CCOc1ccc(N2C(=O)NC(=O)/C(=C\c3cc(OC)c(OC)cc3[N+](=O)[O-])C2=O)cc1	-5.5	-1.0	22.8	11.8	-0.6
Cc1cc2c(c(=O)n1Cc1cccnc1)C(Cc1ccccc1)C(C#N)=C(N)O2 (stereo not given)	.	-1.3	8.1	-4.1	-2.3
CCN(CC)c1ccc(Nc2cc3n(c(=O)n2)CCc2cc(OC)c(OC)cc2-3)cc1	.	-7.0	1.0	37.5*	-3.2
C[C@H]1C=C(C(=O)Nc2ccccc2)O[C@@H](OCCCCO)C1	-1.8	.	.	.	.
CCOc1ccc(-n2c(=O)c3sccc3n(CC(=O)NCC3CCCO3)c2=O)cc1 (stereo not given)	-0.5	-1.0	-0.2	-3.1	-3.0
Oc1[nH]c2ccccc2c1/C=N/c1nccs1	-0.1	-5.2	-1.8	31.1*	1.1
COc1cc2c(cc1OC)-c1cc(Nc3cccc(F)c3)nc(=O)n1CC2	1.2	-1.5	-2.0	33.8*	.
Cc1cc(C)[n+](-c2ccc(C(C)C)cc2)c2[nH]c(=O)[nH]c(=O)c12	1.3	-8.4	+	11.5	-4.3
COc1ccc(S(=O)(=O)N(C)C[C@@H]2OCCCC[C@H](C)Oc3ccc(NS(=O)(=O)c4ccc(F)cc4)cc3C(=O)N([C@@H](C)CO)C[C@H]2C)cc1	0.4	.	.	.	.
COc1cc(/C=N/NC(=O)c2cc(C3CC3)[nH]n2)ccc1O	1.4	2.0	-2.9	44.2*	-2.6
SMILES	Mtb BioA inh	SARS 3CLpro inh	Mtb FBA inh	GDH-TPI inh	FadD28 binding
CCOC(=O)C(=CNc1ncccc1C)C(=O)OCC	0.2	-3.4	-0.6	38.0*	-0.1
CC(=O)Nc1ccc2oc(-c3ccccc3)nc2c1	.	0.6	173.1*	-0.9	-2.4
CC(C)CCNC(=O)c1cn(CC(C)C)c(=O)c2c1c1ccccc1n2C	-0.9	-3.6	2.1	4.1	-4.0
COC(=O)N/N=C/c1cn(Cc2ccccc2F)c2ccccc12	1.9	2.2	9.7	27.9	-1.7
CCOC(=O)CCc1c(C)c2ccc(OCC)c(C)c2oc1=O	.	-1.6	.	.	.
COc1ccc2c(c1)C(c1ccc([N+](=O)[O-])cc1)=NNC(c1ccco1)=N2	0.8	0.8	-0.6	33.3*	1.1
O=C(N/N=C/C(Br)=C\c1ccccc1)c1cccs1	0.0	5.1	-0.1	30.6*	0.4
Cc1ccc(-c2c(C#N)c(N)n(-c3ccc(C)cc3)c(=O)c2C#N)cc1	-1.9	1.3	2.1	40.3*	-0.2
O=C1CCCC/C1=C\Nc1ccc(S(=O)(=O)Nc2cnc3ccccc3n2)cc1	-4.8	-4.7	3.6	37.5*	2.1
COC(=O)Cc1c(C)c2ccc(OCC(=O)N3CCCC3)c(C)c2oc1=O	-0.9	-3.2	151.0*	21.6	0.3
COc1ccc(NC(=O)CNc2ccccc2N2CCCC2=O)cc1S(=O)(=O)N1CCOCC1	0.1	.	-1.1	1.9	10.2*
C/C(=N\NC(=O)c1ccc(N2CCCC2=O)cc1)c1ccccc1	.	-4.5	-0.4	-5.9	.
O=C(N/N=C/C(Br)=C/c1ccccc1)c1ccncc1	.	6.0	-1.4	36.0*	-3.5
Cn1cc(/C=C(\NC(=O)c2ccccc2)C(=O)NCCCN2CCOCC2)c2ccccc21	1.6	4.0	1.6	32.8*	-1.3
C[C@@H]1CN([C@H](C)CO)C(=O)c2cc(-c3ccccc3F)cnc2O[C@@H]1CN(C)Cc1cccc(F)c1	0.3	.	.	.	.
O=C1c2cccc3cccc(c23)C(=O)N1/N=C/c1ccc(O)cc1O	-2.1	6.7	-6.4	46.5*	-2.8
O=C(N/N=C/c1cc(Br)c(O)c(Br)c1)C1CC1	-0.9	0.2	3.4	30.8*	-1.7
O=C(O)c1ccccc1NS(=O)(=O)c1ccc(NN=Cc2ccccc2F)c([N+](=O)[O-])c1	3.8	.	-0.8	31.6*	4.6
O=C(NCCN1C(=O)S/C(=C\c2ccc(F)cc2)C1=O)c1cccc(S(=O)(=O)N2CCOCC2)c1	4.8	0.9	-3.1	36.4*	-1.3
CCc1nc(N2CCOCC2)c(C#N)c2c1COC(C)(C)C2	0.6	4.5	46.3*	10.3	2.9
NNc1nc(-c2ccccc2)cc(-c2ccccc2)n1	.	1.0	2.5	13.6	-2.7
O=C(Nc1ccc(Cl)cc1)Nc1nnc(-c2ccncc2)s1	-1.7	-4.2	2.6	6.5	-0.9
CCCSCCCNC(=O)Cn1nc(CC)n2c(cc3c(OC)cccc32)c1=O	0.6	-3.8	24.0	0.0	-0.3
Nc1ccc(Oc2ccc([N+](=O)[O-])cc2[N+](=O)[O-])cc1	-1.7	2.1	3.1	33.3*	-0.4
CCCC(=O)N1C[C@H]2[C@@H](c3ccccc31)[C@H](CO)N2C(=O)CC1CC1	1.5	.	.	.	.
COCCCNC(=O)c1c(N)n(-c2cccc(S(N)(=O)=O)c2)c2nc3ccccc3nc12	1.0	0.7	138.3*	1.9	-3.1
O=c1cc(-c2ccccc2)nc2c(-c3ccccc3)c(C(F)(F)F)[nH]n12	6.3	5.0	+	10.0	?
Cc1cccc(S(=O)(=O)N2CCCCN3[C@H](C2)[C@H](c2ccc(C#C[C@H](C)O)cc2)[C@@H]3CO)c1	-2.6	.	.	.	.
CCOc1ccc2nc(NC(=O)c3ccc(C)o3)sc2c1	-2.8	.	5.7	49.0*	-3.0
